This is an account of results in PubChem BioAssay (Tox21).

Unmarked numbers belong to inactive results. Inconclusive results are not listed. Where a call stands in place of a potency, no number is given. Active and inactive are the calls of the source. Unless noted, calls follow the shape of the full dose curve.

Chain of Muscarinic acetylcholine receptor M1 (Homo sapiens) (P11229 whole entry, looked up): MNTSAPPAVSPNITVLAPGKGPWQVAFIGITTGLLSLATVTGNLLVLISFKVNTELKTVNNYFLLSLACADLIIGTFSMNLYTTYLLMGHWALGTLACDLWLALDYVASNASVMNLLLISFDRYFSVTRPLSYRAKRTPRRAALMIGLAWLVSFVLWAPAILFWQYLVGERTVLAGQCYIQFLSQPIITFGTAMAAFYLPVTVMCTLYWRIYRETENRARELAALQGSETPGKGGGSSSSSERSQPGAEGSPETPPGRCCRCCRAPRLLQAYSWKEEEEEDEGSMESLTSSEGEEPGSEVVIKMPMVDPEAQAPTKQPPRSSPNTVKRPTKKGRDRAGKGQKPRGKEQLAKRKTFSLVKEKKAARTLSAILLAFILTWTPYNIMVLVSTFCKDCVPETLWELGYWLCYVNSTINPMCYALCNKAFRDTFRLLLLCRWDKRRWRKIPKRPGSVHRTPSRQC

The first assay deals with Muscarinic acetylcholine receptor M1 (Homo sapiens) (UniProt P11229). In words: Cholinergic receptor muscarinic 1 (CHRM1) small molecule agonists, cell-based qHTS assay (AID 1963589). Also: nearly all actives have a fitted effect of over 35% in size. The note with it: CHRM1-CHO cells, agonist mode, calcium flux fluorescence; series mostly up to 76.8 µM. In outline:
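Homogeneous fluorescence calcium flux, agonist mode. Human M1-expressing CHO cells; compound dosed at 15 concentrations, three independent runs; signal sampled every 1 sec.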
For orientation: In qHTS, concentration-response curves come from the screen itself.
Take `CCN(CC)CCOC(=O)C(Cc1cccc2ccccc12)CC1CCCO1` (stereo not given): the Potency result was “inactive”.
As to `O=c1[nH]cnc2ccccc12`, the Potency entry is “inactive”.
Consider `CCCCCCCCCCOc1cc2c(=O)c(C(=O)OCC)c[nH]c2cc1OCC`, for which the activation is 0.0185% [at 6.97 µM].
The same measure, in the same setting: then `CCC(=O)CC(C)CC` (stereo not given), with 0.0292% [at 0.29 µM].
As for `CCCCOCCOC(=O)COc1ccc(Cl)cc1Cl`, the Potency result was “inactive”.
Same read-out and setting: then `CC(COC(C)(C)C)OCCCO` (stereo not given), with “inactive”.
Still for that read-out and setting: the same measure for `Cc1ccc(-n2nc(C(C)(C)C)cc2NC(=O)Nc2ccc(OCCN3CCOCC3)c3ccccc23)cc1`: “inactive”; for `CCN(CCCCOC(=O)c1ccc(OC)c(OC)c1)C(C)Cc1ccc(OC)cc1` (stereo not given): “inactive”.
Turning to `C/C=C/C(=O)OCC(C)C`, the Potency entry is “inactive”.
Take `N#CSc1ccc(N)c([N+](=O)[O-])c1`: the Potency entry was “inactive”.
Still for that read-out and setting: the same measure for `C=C(C)C(=O)OCCCCCCCCCCOC(=O)C(=C)C`: “inactive”; for `Cc1ccc(C(=O)Oc2ccc(C(O)CNC(C)(C)C)cc2OC(=O)c2ccc(C)cc2)cc1` (stereo not given): “inactive”.
As for `O=C(CCCCCCCCc1cccnc1)N1CCC(C=C(c2ccccc2)c2ccccc2)CC1`, the Potency entry was “inactive”.
The same measure, in the same setting: the same measure for `N=C(N)c1ccc(OCCCOc2ccc(C(=N)N)cc2)cc1`: “inactive”; for `COCCCCCCCCOCCC[Si](C)(O[Si](C)(C)C)O[Si](C)(C)C`: “inactive”; for `CCOC(=N)CC(=O)OCC`: “inactive”.
Same read-out and setting: the same measure for `CC(C)(C)c1nnc(NS(=O)(=O)c2ccccc2)s1`: “inactive”.
With `CCCCc1nc2cccnc2n1Cc1ccc(-c2ccccc2-c2nnn[nH]2)cc1`, the Potency result is “inactive”.
Still for that read-out and setting: the same measure for `O=C(O)Cc1csc(-c2ccc(Cl)cc2)n1`: “inactive”; for `CCOC(=O)Nc1ccc(NCc2ccc(F)cc2)nc1N`: “inactive”.
The same measure, in the same setting: then `CC(=O)Nc1cccc(C)c1`, with “inactive”; and `O=C=Nc1cccc(C(F)(F)F)c1`, with “inactive”; and `NCCS`, with “inactive”.
Same read-out and setting: the same measure for `O=S1(=O)CC(Cl)(Cl)C(Cl)(Cl)C1`: “inactive”; for `CN1CCN(C2Cc3ccccc3Sc3ccc(Cl)cc32)CC1` (stereo not given): “inactive”; for `CCOC(=O)C1=NN(c2ccc(Cl)cc2Cl)C(C)(C(=O)OCC)C1` (stereo not given): “inactive”.

Tested on in another assay: not listed separately
In words: cAMP Responsive Elements (CRE) small molecule agonists, cell-based qHTS assay (AID 1963590). The conditions noted are these: CRE-bla HEK293T, beta-lactamase FRET ratio, 3 h; series mostly up to 92.4 µM. In outline:
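HEK 293T cells stably bearing CRE-bla were plated at 2,000 cells per well and rested 18 h. Compounds, positive controls or DMSO were added for 3 h at 37 C. LiveBLAzer B/G substrate was then loaded for 2 h at room temperature.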
For the molecule `CN=C(NC#N)Nc1ccc(C2=NNC(=O)CC2C)cc1` (stereo not given), the Potency entry was “inactive”.
Still for that read-out and setting: the same measure for `CCN(CC)CCOC(=O)C(Cc1cccc2ccccc12)CC1CCCO1` (stereo not given): “inactive”; for `O=c1[nH]cnc2ccccc12`: “inactive”.
For `CCCCCCCCCCOc1cc2c(=O)c(C(=O)OCC)c[nH]c2cc1OCC`, the activation is 0.069% [at 8.39 µM].
`CCC(=O)CC(C)CC` (stereo not given): the activation was 0.0521% [at 0.349 µM].
Consider `CC(=O)CC(=O)OC(C)(C)C`, for which the Potency entry is “inactive”.
The same measure, in the same setting: then `CC(COC(C)(C)C)OCCCO` (stereo not given), with “inactive”; and `CCCCCCCCCOC(=O)c1ccccc1C(=O)OCCCCCCCCC`, with “inactive”; and `N#CC1(N)CCCCC1`, with “inactive”.
The same measure, in the same setting: the same measure for `CCN(CCCCOC(=O)c1ccc(OC)c(OC)c1)C(C)Cc1ccc(OC)cc1` (stereo not given): “inactive”.
Same read-out and setting: then `C=COCC(C)C`, with “inactive”.
Consider `C/C=C/C(=O)OCC(C)C`, for which the Potency entry is “inactive”.
Regarding `C=C(C)C(=O)OCCCCCCCCCCOC(=O)C(=C)C`, the Potency result is “inactive”.
Turning to `N=C(N)c1ccc(OCCCOc2ccc(C(=N)N)cc2)cc1`, the Potency result is “inactive”.
On to `CCOC(=N)CC(=O)OCC`, for which the Potency result is “inactive”.
Same read-out and setting: then `Oc1ccc2c(c1)CCC2`, with “inactive”.
On to `CC(C)(C)c1nnc(NS(=O)(=O)c2ccccc2)s1`, for which the Potency result is “inactive”.
The same measure, in the same setting: then `CCOC(=O)Nc1ccc(NCc2ccc(F)cc2)nc1N`, with “inactive”.
On the same count and under the same terms, the same measure for `CC(Cl)C(Cl)Cl` (stereo not given): “inactive”.
With `O=C(O)C[C@H](O)C[C@H](O)/C=C/c1c(C2CC2)nc2ccccc2c1-c1ccc(F)cc1`, the activation is 0.303% [at 19 µM].
As for `CC(=O)Nc1cccc(C)c1`, the Potency result is “inactive”.
On to `O=C=Nc1cccc(C(F)(F)F)c1`, for which the Potency entry was “inactive”.
The same measure, in the same setting: the same measure for `NCCS`: “inactive”; for `CCOC(=O)C1=NN(c2ccc(Cl)cc2Cl)C(C)(C(=O)OCC)C1` (stereo not given): “inactive”.

Tested on in the next assay: not listed separately
In words: cAMP Responsive Elements (CRE) small molecule antagonists, cell-based qHTS assay (AID 1963591; active = well fitted inhibition curve with a large enough effect in the signal ratio in the repeat runs, not every such curve was filed as active; the % refers to the signal ratio). The note with it: CRE-bla HEK293T, beta-lactamase FRET ratio; series mostly up to 92.4 µM. In outline: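 First, CRE-bla HEK293T cells settled 18 h at 37 C. Next, compound and 0.25 uM final NKH477 were applied for 3 h. Last, LiveBLAzer B/G substrate was loaded for 2 h at room temperature.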
For the molecule `CN=C(NC#N)Nc1ccc(C2=NNC(=O)CC2C)cc1` (stereo not given), the Potency entry is “inactive”.
With `CCCCCCCCCCOc1cc2c(=O)c(C(=O)OCC)c[nH]c2cc1OCC`, the activity change, negative = inhibition is 0.102% [at 8.39 µM].
On to `CCC(=O)CC(C)CC` (stereo not given), for which the activity change, negative = inhibition was 1.08% [at 0.349 µM].
Regarding `CC(=O)CC(=O)OC(C)(C)C`, the Potency entry is “inactive”.
For the molecule `N#CC1(N)CCCCC1`, the Potency result is “inactive”.
The same measure, in the same setting: then `C=COCC(C)C`, with “inactive”; and `C/C=C/C(=O)OCC(C)C`, with “inactive”; and `N#CSc1ccc(N)c([N+](=O)[O-])c1`, with “inactive”.
On the same count and under the same terms, the same measure for `C=C(C)C(=O)OCCCCCCCCCCOC(=O)C(=C)C`: “inactive”; for `O=C(CCCCCCCCc1cccnc1)N1CCC(C=C(c2ccccc2)c2ccccc2)CC1`: “inactive”; for `N=C(N)c1ccc(OCCCOc2ccc(C(=N)N)cc2)cc1`: “inactive”.
`CCOC(=N)CC(=O)OCC`: the Potency result is “inactive”.
In the case of `Oc1ccc2c(c1)CCC2`, the Potency result is “inactive”.
For `CC(C)(C)c1nnc(NS(=O)(=O)c2ccccc2)s1`, the Potency result is “inactive”.
Same read-out and setting: the same measure for `CC(Cl)C(Cl)Cl` (stereo not given): “inactive”.
Same read-out and setting: the same measure for `O=C=Nc1cccc(C(F)(F)F)c1`: “inactive”; for `CN1CCN(C2Cc3ccccc3Sc3ccc(Cl)cc32)CC1` (stereo not given): “inactive”; for `CCOC(=O)C1=NN(c2ccc(Cl)cc2Cl)C(C)(C(=O)OCC)C1` (stereo not given): “inactive”.

A further assay deals with Beta-2 adrenergic receptor (Homo sapiens) (UniProt P07550). In words: Adrenergic beta2 receptor (ADRB2) small molecule antagonists, cell-based qHTS assay (AID 1963592). Also: nearly all actives have a fitted effect of over 50% in size. Also: potency is read from the fitted curve at half-maximal effect. The conditions noted are these: CHO-ADRB2 cells, isoproterenol-stimulated cAMP HTRF ratio, 0.5 h; series mostly up to 92.4 µM. In outline: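 Assay format: CHO-ADRB2 cells, 18-20hr seeding at 37C/5% CO2, then compound plus 1nM isoproterenol agonist mix for 0.5hr RT. Homogeneous time-resolved fluorescence cAMP detection after 1hr, expressed as 665/615 nm ratio.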
Chain of Beta-2 adrenergic receptor (Homo sapiens) (P07550 whole entry, looked up): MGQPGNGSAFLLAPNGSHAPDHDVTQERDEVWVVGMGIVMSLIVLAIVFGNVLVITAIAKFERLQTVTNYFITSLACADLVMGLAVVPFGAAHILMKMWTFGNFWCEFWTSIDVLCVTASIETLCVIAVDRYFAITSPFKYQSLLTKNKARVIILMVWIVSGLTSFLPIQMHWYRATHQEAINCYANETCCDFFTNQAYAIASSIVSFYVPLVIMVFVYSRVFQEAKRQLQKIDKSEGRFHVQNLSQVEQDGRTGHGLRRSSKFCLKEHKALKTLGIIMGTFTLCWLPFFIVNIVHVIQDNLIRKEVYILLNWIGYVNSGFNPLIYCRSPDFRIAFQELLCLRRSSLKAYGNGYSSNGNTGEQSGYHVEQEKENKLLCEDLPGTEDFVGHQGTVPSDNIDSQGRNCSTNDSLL
With `CN=C(NC#N)Nc1ccc(C2=NNC(=O)CC2C)cc1` (stereo not given), the Potency result was “inactive”.
`CCN(CC)CCOC(=O)C(Cc1cccc2ccccc12)CC1CCCO1` (stereo not given): the Potency result was “inactive”.
For `CCCCCCCCCCOc1cc2c(=O)c(C(=O)OCC)c[nH]c2cc1OCC`, the activity change, negative = inhibition is 4.81% [at 8.39 µM].
As for `CCC(=O)CC(C)CC` (stereo not given), the activity change, negative = inhibition was 7.63% [at 0.349 µM].
Take `CCCCOCCOC(=O)COc1ccc(Cl)cc1Cl`: the Potency entry was “inactive”.
The same measure, in the same setting: then `CC(=O)CC(=O)OC(C)(C)C`, with “inactive”.
The same measure, in the same setting: the same measure for `CC(COC(C)(C)C)OCCCO` (stereo not given): “inactive”; for `CCCC1CCCC(=O)O1` (stereo not given): “inactive”.
Regarding `CCCCCCCCCOC(=O)c1ccccc1C(=O)OCCCCCCCCC`, the Potency result was “inactive”.
The same measure, in the same setting: then `N#CC1(N)CCCCC1`, with “inactive”; and `CCN(CCCCOC(=O)c1ccc(OC)c(OC)c1)C(C)Cc1ccc(OC)cc1` (stereo not given), with 13.3 µM (active).
For `C=COCC(C)C`, the Potency entry is “inactive”.
Turning to `C/C=C/C(=O)OCC(C)C`, the Potency result is “inactive”.
The same measure, in the same setting: then `N#CSc1ccc(N)c([N+](=O)[O-])c1`, with “inactive”; and `C=C(C)C(=O)OCCCCCCCCCCOC(=O)C(=C)C`, with “inactive”; and `C/C=C/C(=O)Oc1c(CCCCCC(C)C)cc([N+](=O)[O-])cc1[N+](=O)[O-]`, with “inactive”.
The same measure, in the same setting: the same measure for `O=C(CCCCCCCCc1cccnc1)N1CCC(C=C(c2ccccc2)c2ccccc2)CC1`: “inactive”; for `O=C1CCCN1CCO`: “inactive”.
Still for that read-out and setting: the same measure for `N=C(N)c1ccc(OCCCOc2ccc(C(=N)N)cc2)cc1`: “inactive”; for `COCCCCCCCCOCCC[Si](C)(O[Si](C)(C)C)O[Si](C)(C)C`: “inactive”; for `CCOC(=N)CC(=O)OCC`: “inactive”.
Take `Oc1ccc2c(c1)CCC2`: the Potency entry was “inactive”.
The same measure, in the same setting: then `CC(C)(C)c1nnc(NS(=O)(=O)c2ccccc2)s1`, with “inactive”; and `CCOC(=O)Nc1ccc(NCc2ccc(F)cc2)nc1N`, with “inactive”; and `CC(Cl)C(Cl)Cl` (stereo not given), with “inactive”.
`O=C(O)C[C@H](O)C[C@H](O)/C=C/c1c(C2CC2)nc2ccccc2c1-c1ccc(F)cc1`: the activity change, negative = inhibition is -0.968% [at 19 µM].
With `CC(=O)Nc1cccc(C)c1`, the Potency entry is “inactive”.
Same read-out and setting: then `CCCCCCc1ccc(N)cc1`, with “inactive”.
In the case of `O=C=Nc1cccc(C(F)(F)F)c1`, the Potency result is “inactive”.
On to `CCCCC(CC)CN1C(=O)C2C3C=CC(C3)C2C1=O` (stereo not given), for which the Potency entry is “inactive”.
Regarding `CN1CCN(C2Cc3ccccc3Sc3ccc(Cl)cc32)CC1` (stereo not given), the Potency entry was “inactive”.
Same read-out and setting: then `CCOC(=O)C1=NN(c2ccc(Cl)cc2Cl)C(C)(C(=O)OCC)C1` (stereo not given), with “inactive”.
